RORgamma inh: blocks mouse ROR gamma transcriptional activity; P51450; Drosophila S2 Gal4-RORgamma UAS-luciferase reporter, 20 h; Potency, µM (top dose mostly 53.6 µM), actives largely listed as inhibitors; 310,000 compounds, 5.4% hits; AID 2551; also: nearly all actives have a fitted effect of over 60% in size
Target sequence (P51450 whole entry, looked up, the tested form may be a part): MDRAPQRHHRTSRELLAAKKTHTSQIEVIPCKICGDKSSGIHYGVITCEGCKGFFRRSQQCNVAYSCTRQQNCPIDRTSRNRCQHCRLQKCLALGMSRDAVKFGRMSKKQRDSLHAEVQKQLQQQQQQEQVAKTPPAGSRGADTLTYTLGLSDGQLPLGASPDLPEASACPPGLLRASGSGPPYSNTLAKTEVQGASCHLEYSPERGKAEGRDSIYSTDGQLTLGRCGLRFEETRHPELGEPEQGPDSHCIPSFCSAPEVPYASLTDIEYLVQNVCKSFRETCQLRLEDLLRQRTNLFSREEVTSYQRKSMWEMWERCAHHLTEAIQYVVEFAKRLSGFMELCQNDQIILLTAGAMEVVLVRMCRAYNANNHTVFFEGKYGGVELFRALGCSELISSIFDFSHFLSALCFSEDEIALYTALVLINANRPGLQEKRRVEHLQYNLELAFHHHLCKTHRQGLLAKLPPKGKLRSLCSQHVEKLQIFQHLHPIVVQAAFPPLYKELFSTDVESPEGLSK
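Stable Schneider cell line, Gal4 DNA-binding domain fused to ROR gamma, UAS-luciferase. Cmpd 1 hr RT → CuSO4 700 uM final → 20 hr RT → luciferase reagent 10 min → luminescence.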
ELG1 DNA repair: ELG1-dependent DNA repair inhibition. HEK293T ELG1-luciferase reporter, luminescence, 16 h; DNA damage induced by 5-fluorouridine. Potency, µM (top dose mostly 46.1 µM), hits mostly inhibitors. 330,000 compounds, 2.3% hits. AID 504467; also: nearly all actives have a fitted effect of over 55% in size
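Quantitative HTS, concentration-response format. 2,000 cells/well co-treated with 5-fluorouridine and compound, 16 hr in 5% CO2 at 37 °C; ONE-Glo luminescence read after 30 min.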
DT40 TDP1 CPT: growth inhibition of DT40 Tdp1-/-;hTDP1 cells with camptothecin (screen for TDP1 inhibitors); AID 686979; chicken DT40 Tdp1-/-;hTDP1 cells + 20 nM CPT, ATP luminescence, 48 h; Potency, µM (highest dose often 46.2 µM), hits mostly inhibitors; 420,000 compounds, 12% hits; also: nearly all actives have a fitted effect of over 55% in size
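Chicken DT40 Tdp1-/- cells complemented with human TDP1, 400 cells/well, exposed to compounds plus 20 nM camptothecin for at least 48 h at 37 C; viability read as ATP content by CellTiter-Glo luminescence.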
DT40 TDP1 no CPT: qHTS for Inhibitors of human tyrosyl-DNA phosphodiesterase 1 (TDP1): qHTS in cells in absence of CPT; DT40 Tdp1-/- hTDP1 cells, no CPT, ATP luminescence, 48 h; Potency, µM (top dose mostly 46.2 µM), actives largely listed as inhibitors; 420,000 compounds, 15% hits; AID 686978, 2013; also: nearly all actives have a fitted effect of over 55% in size
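Chicken DT40 Tdp1-/- cells stably complemented with human TDP1 were seeded at 400 cells/well with DMSO in place of 20 nM camptothecin. After compound pinning, cells grew at least 48 hr at 37 °C; viability read by CellTiter-Glo luminescence.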
IL-1B inflam inh: inhibitors of inflammasome signaling (IL-1 beta secretion). 360,000 compounds, 4.7% hits. activity change, % at 57.5 µM. AID 743279. THP-1 LPS/ATP IL-1B secretion, AlphaLISA, 16 h; stronger effect = lower value; in the data active = activity change below about -50%; inconclusive = mostly about -30% to -49%
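Secreted IL-1B measured by AlphaLISA bead assay after 16 h compound exposure of THP-1 cells; compounds (final up to 57.5 uM) added 1 h before LPS (250 ng/mL) and ATP (1.25 mM) stimulation; lower signal means less secretion.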
VP16 counter: Gal4-VP16 reporter inhibition counter-screen | 310,000 compounds, 3.5% hits | AID 2546 | Potency, µM (top dose mostly 53.6 µM), actives largely listed as inhibitors | Drosophila S2 Gal4-VP16 UAS-luciferase, luminescence, 20 h;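 also: Gal4-VP16 expression switched on by copper sulfate through the metallothionein promoter; nearly all actives have a fitted effect of over 50% in size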
Each line names hits and unclear results; the compound was inactive in the other large screens. Shown are actives, neighbours in structure and some others; about 21% of the full set was active somewhere. Unless noted, calls follow the shape of the dose curve; as a rule, active = well fitted curve in the direction sought with a large enough effect; inconclusive = small, poorly fitted or top-dose-only effect, or another doubt; inactive = no such curve, though single readings can be large; an effect the other way counts as inactive or inconclusive.

COc1ccc(OCC(=O)Nc2cccc(-c3nc4ccccc4[nH]3)c2)cc1	ELG1 DNA repair inconclusive, DT40 TDP1 CPT 14.6µM, DT40 TDP1 no CPT inconclusive, IL-1B inflam inh inconclusive
Cc1cc(N/N=C/c2ccco2)c2ccccc2n1	DT40 TDP1 CPT inconclusive, DT40 TDP1 no CPT inconclusive
Cc1ccc(-c2cnc3cc(C)nn3c2)cc1	RORgamma inh 11.2µM, ELG1 DNA repair inconclusive, DT40 TDP1 no CPT inconclusive, VP16 counter 12.6µM
COc1ccc(C2CC(c3ccc4ccccc4c3OC(C)=O)=NN2C(C)=O)cc1 (stereo not given)	ELG1 DNA repair inconclusive, DT40 TDP1 CPT 10µM, DT40 TDP1 no CPT 9.2µM
O=C(CSc1nnc(-c2ccncc2)o1)Nc1ccccc1C(F)(F)F	none
Cc1ccc(NC(=O)c2cc(-c3ccco3)nc3ccccc23)cc1S(=O)(=O)N1CCOCC1	ELG1 DNA repair inconclusive, DT40 TDP1 CPT inconclusive, DT40 TDP1 no CPT 29µM
COc1cccc(CNCCO)c1OCc1ccccc1	none
Cc1ccc(NC(=O)CSc2nc(=O)n(CCCN3CCOCC3)c3c2CCCC3)cc1F	IL-1B inflam inh -85.2 (no result: RORgamma inh, VP16 counter)
Cc1noc2ncnc(N3CCN(c4ccccc4F)CC3)c12	DT40 TDP1 CPT 21µM, DT40 TDP1 no CPT 23µM (no result: RORgamma inh, ELG1 DNA repair, IL-1B inflam inh, VP16 counter)
Cc1ccccc1C(=O)Nc1cccc(NC(=S)NC(=O)c2cccs2)c1	RORgamma inh inconclusive, ELG1 DNA repair inconclusive, DT40 TDP1 no CPT inconclusive, VP16 counter inconclusive
O=C(NC1CCCC1)C1CCN(C(=O)c2cc(Cl)ccc2Cl)CC1	none
COc1ccc2c(-c3ccc(OCCN4CCCCC4)cc3)c(-c3ccccc3OC)sc2c1	DT40 TDP1 no CPT 15µM (no result: RORgamma inh, VP16 counter)
Cn1nc(-c2ccc(Cl)cc2)c2cc(C(=O)NCCCN3CCOCC3)sc21	DT40 TDP1 CPT 16µM, DT40 TDP1 no CPT 18µM
CCCC1=C(C(=O)OCC)C(c2c(C)nn(-c3ccccc3)c2Cl)C(C#N)=C(N)O1 (stereo not given)	DT40 TDP1 CPT inconclusive, DT40 TDP1 no CPT 20.6µM (no result: ELG1 DNA repair)
CCN(CC)CCOCCn1c(C)ccc1C	DT40 TDP1 CPT inconclusive, DT40 TDP1 no CPT inconclusive (no result: RORgamma inh, ELG1 DNA repair, VP16 counter)
COc1cc(CNCCSc2nnnn2C)ccc1OCc1ccccc1C	DT40 TDP1 CPT 16µM, DT40 TDP1 no CPT inconclusive (no result: RORgamma inh, ELG1 DNA repair, IL-1B inflam inh, VP16 counter)
CCOC(=O)CNC(=O)CSc1nc2c(C)cccc2cc1CC	DT40 TDP1 CPT inconclusive, DT40 TDP1 no CPT inconclusive, IL-1B inflam inh -98
O=C(O)c1cccc(NC(=S)NC(=O)c2ccc3ccccc3c2)c1	RORgamma inh 10µM, ELG1 DNA repair inconclusive, VP16 counter 7.1µM
COc1ccc(N2CCC(CNC(=O)Nc3ccccc3)C2)cc1 (stereo not given)	ELG1 DNA repair inconclusive, DT40 TDP1 no CPT inconclusive
O=C(NCc1nc2ccccc2[nH]1)C1=C[C@H](c2ccc(Br)cc2)C[C@H](OCc2ccc(CO)cc2)O1	DT40 TDP1 CPT inconclusive, DT40 TDP1 no CPT inconclusive
C=CCn1nc([N+](=O)[O-])nc1Sc1cccc2cccnc12	RORgamma inh 8.9µM, ELG1 DNA repair inconclusive, DT40 TDP1 CPT 5.2µM, DT40 TDP1 no CPT 4.1µM, IL-1B inflam inh -99, VP16 counter inconclusive
COCCNc1nc(-c2ccccc2C)nc2ccccc12	DT40 TDP1 CPT inconclusive, DT40 TDP1 no CPT 18.4µM (no result: ELG1 DNA repair, IL-1B inflam inh)
CCCCn1c(=NC(=O)c2cc3ccccc3o2)c(C(=O)OCC)cc2c(=O)n3ccccc3nc21	none (no result: RORgamma inh, ELG1 DNA repair, IL-1B inflam inh, VP16 counter)
C=CCNC(=S)NCc1ccc(CNC(=S)NCC=C)cc1	none
CCOC(=O)C1CCCN(C(=O)Cn2ncc3c4ccccc4n(Cc4ccccc4)c3c2=O)C1 (stereo not given)	DT40 TDP1 CPT inconclusive, DT40 TDP1 no CPT 18.4µM (no result: RORgamma inh, ELG1 DNA repair, IL-1B inflam inh, VP16 counter)
Cc1cccc(C(=O)OCCN2CCOCC2)c1	ELG1 DNA repair inconclusive
COc1ccc(CC(=O)Nc2cccc3c2CCCC3)cc1	none
N#Cc1c(-c2ccccc2)cc(-c2ccc(O)cc2)nc1N	RORgamma inh inconclusive, ELG1 DNA repair inconclusive, DT40 TDP1 CPT inconclusive, DT40 TDP1 no CPT inconclusive
O=C(/C=C/c1ccc(O)c(O)c1)O[C@@H]1C[C@@](OC(=O)/C=C/c2ccc(O)c(O)c2)(C(=O)O)C[C@@H](O)[C@@H]1O	DT40 TDP1 no CPT inconclusive (no result: RORgamma inh, ELG1 DNA repair, IL-1B inflam inh, VP16 counter)
O=C(CSc1nc(=O)n(Cc2cccnc2)c2c1CCC2)Nc1cccc(Cl)c1	DT40 TDP1 no CPT inconclusive (no result: RORgamma inh, ELG1 DNA repair, IL-1B inflam inh, VP16 counter)
CSc1ccc(C2=CC(=O)C[C@H](c3ccc(Cl)cc3)C2)cc1	DT40 TDP1 CPT inconclusive, DT40 TDP1 no CPT inconclusive (no result: RORgamma inh, VP16 counter)
Cc1[nH]n(-c2ccc([N+](=O)[O-])cc2)c(=O)c1C=NCCN1CCN(C(=O)C(C)C)CC1	RORgamma inh inconclusive, DT40 TDP1 CPT 11.6µM, DT40 TDP1 no CPT 16.4µM

Screens from PubChem.
